Drawing on PubChem BioAssay AID1626 (SRMLSC, 2009), this text covers inhibition for 94 compounds.

The whole screen tested about 220,000 compounds, of which about 2,000 (0.91%) were called active. Not shown: some 2% with an inconclusive outcome. These entries were drawn from the full list. Potency and affinity values are given separately. Unmarked numbers belong to inactive results. Cut-off read from the data, not from the text of the source: inconclusive = inhibition above about 80% without an active follow-up result; inactive = below that; test concentration not stated here.

The nature of this assay: M. tuberculosis H37Rv growth inhibitors, H37Rv strain (AID 1626).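 Note: bacteria incubated seven days before Alamar blue readout; 0% = bacteria only wells and 100% = bacteria with antibiotic wells.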 As to conditions: stronger effect = higher value, concentration not given here.
`CCCCCCN1C=C/C(=C\C=C(C#N)C#N)c2ccccc21`: the inhibition is 34.9%. In the case of `COc1ccccc1NC(=S)N(CCCN(C)C)Cc1cc2cc3c(cc2[nH]c1=O)OCO3`, the inhibition was -2.36%. Regarding `CCOC(=O)CN1CC23C=CC(O2)C(C(=O)Nc2ccc(F)c(C)c2)C3C1=O` (centres undefined), the inhibition was -11.9%.

On to `CCCCNC(=O)COC(=O)c1ccc(C)c(NC(=O)c2ccco2)c1`, for which the inhibition was -7%. Take `CCN1CCN(C(=O)C(=O)c2c(C)[nH]c3ccccc23)CC1`: the inhibition was 0.56%. As for `O=C(CSc1nnc(CCCN2C(=O)c3cccc4cccc(c34)C2=O)n1-c1ccccc1)N1CCN(CCO)CC1`, the inhibition was -10.9%. In the case of `O=C1Nc2cc(Cl)cnc2N2CCCC12` (centres undefined), the inhibition is 2.46%. The figure for `CCN(CC)CCCNC(=O)Cn1nc([N+](=O)[O-])c(Cl)c1C` is -1.51%; for `Cc1ccc(CNC(=O)c2ccc(CNc3c(N4CCCC4)c(=O)c3=O)cc2)cc1` it is 8.62%; for `CCOC(=O)C1CCCN(C(=O)c2ccc(CNc3c(N4CCC(C)CC4)c(=O)c3=O)cc2)C1` (centres undefined) it is 0.97%. For `CC1CCN(C(=O)c2ccc(CNc3c(N4CCCC4)c(=O)c3=O)cc2)CC1`, the inhibition is 78.3%. The figure for `O=C(NCc1ccccc1)c1ccc(CNc2c(N3CCCC3)c(=O)c2=O)cc1` is 3.31%. Take `CC1CCN(c2c(NCc3ccc(C(=O)N4c5ccccc5CC4C)cc3)c(=O)c2=O)CC1` (centres undefined): the inhibition is 7.17%. `Cc1cccc(N2CCN(C(=O)c3ccc(CNc4c(N5CCC(C)CC5)c(=O)c4=O)cc3)CC2)c1C`: the inhibition is 73.1%. As to `O=[N+]([O-])c1ccc(N2CCC(O)CC2)nc1`, the inhibition was -4.33%.

On to `O=c1oc2ccccc2c(NCCO)c1[N+](=O)[O-]`, for which the inhibition was 0.19%. The figure for `Cc1cc(C)cc(NC(=O)C2CCCC2)c1` is -9.17%; for `NC(=O)C1CCN(c2nc(-c3ccccc3)nc3c2oc2ccccc23)CC1` it is 0.65%.

Turning to `O=C(O)C1CCN(c2nc(-c3ccccc3)nc3c2oc2ccccc23)CC1`, the inhibition was 2.63%. Consider `CCOC(=O)C1CCN(c2nc(-c3ccccc3)nc3c2oc2ccccc23)CC1`, for which the inhibition was 25.5%. The figure for `OCCN(CCO)c1nc(-c2ccccc2)nc2c1oc1ccccc12` is 0.94%; for `COc1ccc(NC(=S)NCc2ccc(S(N)(=O)=O)cc2)c(OC)c1` it is 6.58%; for `O=C(NC1CCCC1)C(c1ccc(N2CCOCC2)cc1)N(Cc1ccccc1)C(=O)c1ccco1` (centres undefined) it is -11.4%. As for `O=c1c(C(c2ccccc2)c2c(O)nc3n(c2=O)CCCS3)c(O)nc2n1CCCS2`, the inhibition is 7.37%.

In the case of `Cc1cc(C)c(S(=O)(=O)N2CCC(C(=O)NCc3ccc(Cl)cc3Cl)CC2)c(C)c1`, the inhibition was 4.79%. `O=S(=O)(c1ccccc1Br)N1CCC(O)(c2cccnc2)CC1`: the inhibition is -4.98%. Take `CCOc1ccccc1NC(=O)C1CCCN(S(=O)(=O)c2ccc(OC)c(C)c2)C1` (centres undefined): the inhibition is -3.35%.

Take `O=C(Nc1nnc(-c2ccccc2)o1)Nc1ccc(F)cc1F`: the inhibition was 7.77%. On to `O=C(Nc1ccccc1)c1nc2ccccc2s1`, for which the inhibition was 27.8%.

`O=C(Nc1ccccc1)Nc1nnc(-c2ccccc2)o1`: the inhibition was 6.54%. `NC(=O)c1oc2ccccc2c1NC(=O)c1nc2ccccc2s1`: the inhibition is -3.12%. As for `O=C(Nc1nnc(-c2cccnc2)o1)c1ccccc1Cl`, the inhibition is 4.74%. As to `O=C(Nc1ccc(F)cc1)Nc1nnc(-c2ccccc2)o1`, the inhibition was -7.42%. Regarding `COc1ccc(CNC(=O)c2cnccn2)cc1`, the inhibition is -0.78%. The figure for `COc1ccc(CCNC(=O)C2CCC(CNc3c(N4CCCC4)c(=O)c3=O)CC2)cc1OC` (centres undefined) is -2.59%; for `COC(=O)[C@@H]1CCCN1Cc1c(C(=O)N2CCOCC2)nc2c(C)cccn12` it is -6.22%; for `O=C(COc1ncnc2sccc12)N1CCN(C(=O)c2ccco2)CC1` it is -7.61%. With `O=c1c2ccccc2c(C=NCCCN2CCOCC2)c(O)n1Cc1ccc2c(c1)OCO2`, the inhibition was 4.72%. `CC1(C)CC(N=Cc2c(O)n(Cc3ccc4c(c3)OCO4)c(=O)c3ccccc23)CC(C)(C)N1`: the inhibition is 15%.

As to `O=C(c1ccccc1-n1cccc1)N1N=C(C(F)F)CC1(O)C(F)F` (centres undefined), the inhibition was -5.84%. Take `Cc1ccc2occ(/C=N/NC(N)=S)c(=O)c2c1`: the inhibition is -2.35%. Take `COc1cc(OC)cc(C(=O)/C=C2\Sc3ccccc3N2C)c1`: the inhibition is -9.58%.

With `COc1ccc(C(=O)/C=C2\Sc3ccccc3N2C)cc1`, the inhibition was -4.42%. As for `COc1ccc(CNC(=O)COC(=O)c2cncc(Br)c2)cc1`, the inhibition is -4.32%. In the case of `Cc1nc2cc(O)ccc2n1C`, the inhibition was -5.57%. `COc1ccc(CNC(=O)c2cc(-c3ccncc3)nc3c(C)cc(C)cc23)cc1OC`: the inhibition is 6.31%.

For the compound `COc1cccc(NC(=O)c2cc(-c3cccnc3)nc3c(Cl)cccc23)c1`, the inhibition was -0.99%. `Cc1ccc(-c2cc(C(=O)Nc3cc(C)on3)c3ccccc3n2)cc1`: the inhibition was 6.46%.

In the case of `Cc1cc(NC(=O)c2cc(-c3cccnc3)nc3c(C)c(C)ccc23)no1`, the inhibition is 13.3%. As for `COc1ccc(N(C(C)C(=O)Nc2cccnc2)S(C)(=O)=O)cc1` (centres undefined), the inhibition is -6.21%.

For `Cc1cc(C)c2nc(N3CCC(C(=O)N4CCN(C(=O)c5ccco5)CC4)CC3)sc2c1`, the inhibition was -2.47%.

Take `O=C(NCc1cccc(Cl)c1)c1cc(COc2ccc3ncccc3c2)on1`: the inhibition is 58.2%. The figure for `COc1ccc(-n2nnc3c(=O)n(Cc4cccc(C)c4)cnc32)cc1` is -11.3%; for `CCOC(=O)C(C)Sc1ncc(-c2ccccc2)cn1` (centres undefined) it is -6.07%. Take `CCOC(=O)C(C)Sc1ncc(OC)c(Sc2ccc(Cl)cc2)n1` (centres undefined): the inhibition is 7.19%. `COc1ccccc1-c1nnc(SCC(=O)OC(C)C)o1`: the inhibition was 58.4%.

As to `CCOC(=O)CSc1nnc(-c2cccc(Cl)c2)n1CC`, the inhibition was -1.18%. For the compound `CCOC(=O)CSc1ncc(-c2ccccc2)cn1`, the inhibition is 15%. With `CC(C)OC(=O)CSc1nnc(-c2ccc(Cl)cc2Cl)n1N`, the inhibition is -12.6%. Take `CCSc1nnc(-c2ccc(Cl)cc2Cl)o1`: the inhibition is 4.11%. For `CCCOC(=O)CSc1nnc(-c2ccccc2Cl)o1`, the inhibition is 42.3%.

Take `O=C(CN1C(=O)c2cccc3cccc1c23)Nc1ccc(S(=O)(=O)Nc2nccs2)cc1`: the inhibition was -0.34%. Consider `COC(=O)c1ccc(/C=N/OCC(=O)NC2CCCC(C)C2C)cc1` (centres undefined), for which the inhibition was 10.8%. Take `O=C(CSc1nc(-c2ccccc2)cs1)NCc1ccco1`: the inhibition is 3.71%. The figure for `COc1ccc(CC(=O)NC(C)(C)CC(C)=O)cc1OC` is 6.3%; for `CSc1ccc(-c2nnn(Cc3ccc(C)cc3)n2)cc1` it is -7.23%. For the compound `C=CCSc1nc(-c2ccc(OC)cc2)c(C#N)c(=O)n1CC=C`, the inhibition is 15.4%. Consider `COc1ccc(/C=C/C(=O)NCC(=O)n2nc(C)cc2C)cc1`, for which the inhibition was -7.73%. Regarding `COc1ccc2[nH]c(=O)c(CN(C)C(=O)C3CCCCC3)cc2c1`, the inhibition is 4.58%. The figure for `O=C1NC(=O)C2C1C(c1cccs1)NN2Cc1ccccc1` (centres undefined) is 3.37%; for `Cc1nn(CCC#N)c(NC(=O)c2ccc(Cl)cc2)c1P(=O)(Nc1ccc([N+](=O)[O-])cc1)N1CCOCC1` (centres undefined) it is -25.7%; for `COc1ccc(-c2c(=O)n(OCc3ccccc3[N+](=O)[O-])c3ccccc3[n+]2[O-])c(OC)c1` it is 2.69%. `CCCNCc1cc(OC)c(OCc2ccccc2)cc1Br`: the inhibition was 6.93%.

With `Cc1nn2c(N3CCN(C(=O)c4ccco4)CC3)cc(C(C)(C)C)nc2c1-c1ccccc1`, the inhibition was 32.7%.

With `CCN1CCN(c2cc(C(C)C)nc3c(-c4ccccc4)c(C)nn23)CC1`, the inhibition is 11.2%. Regarding `Cc1cc(N2CCN(Cc3ccccc3)CC2)n2nc(C)c(-c3ccccc3)c2n1`, the inhibition was -3.83%. For the compound `Cc1nn2c(N3CCN(C4CCCC4)CC3)cc(C(C)(C)C)nc2c1-c1ccccc1`, the inhibition was 8.34%. The figure for `O=C(CCc1ccccc1)NC1CCSC1=O` (centres undefined) is -9.93%; for `FC(F)(F)c1cc(CCN2C(=S)NC[C@@H]2CC2CCCCC2)cc(C(F)(F)F)c1` it is -1.6%; for `NC1=NC[C@H](c2ccccc2)N1CCCCC1CCCCC1` it is 52.1%. With `CCCCN1C(N)=NC[C@@H]1Cc1ccc(O)cc1`, the inhibition was -2.68%. For `NC1=NC[C@H](Cc2ccccc2)N1CC1CCCCC1`, the inhibition is -8.5%. For `NC1=NC[C@H](Cc2ccc(O)cc2)N1CC1CCCCC1`, the inhibition is -3.49%.

Take `NC1=NC[C@@H](Cc2ccc(O)cc2)N1CCC12CC3CC(CC(C3)C1)C2`: the inhibition was 20.2%. With `NC1=NC[C@@H](Cc2ccc(O)cc2)N1CC1CCCCC1`, the inhibition was -0.61%. Regarding `NC1=NC[C@@H](Cc2ccc(O)cc2)N1CCc1cc(C(F)(F)F)cc(C(F)(F)F)c1`, the inhibition was 11.5%. The figure for `COC(=O)c1ccc(COc2ccccc2/C=C(\C#N)C(=O)NC(C)C)cc1` is 4.92%; for `COc1ccc(-n2c(O)c(C(C)=NCc3ccco3)c(=O)[nH]c2=O)cc1` it is 2.3%; for `CCOC(=O)C1=C(CSc2nc(-c3ccccc3)ccc2C#N)OC(N)=C(C#N)C1c1ccccc1` (centres undefined) it is -11.5%. The figure for `CCn1c(CCc2nc3ccccc3[nH]2)n[nH]c1=S` is -3.65%; for `Cc1cccc(Cl)c1NC(=O)N1CCN(c2ccnc3cc(Cl)ccc23)CC1` it is 0.44%. For the compound `Cc1ccc(F)cc1NC(=O)N1CCN(c2ccnc3cc(Cl)ccc23)CC1`, the inhibition is 25.6%. Turning to `COc1ccccc1NC(=O)N1CCN(c2ccnc3cc(Cl)ccc23)CC1`, the inhibition is 9.81%. In the case of `CC(=O)N1CCN(c2ccnc3cc(Cl)ccc23)CC1`, the inhibition is -0.19%.

A word on the inhibition: it is the relative decrease from the control value, in per cent.
